Compound activity as filed in PubChem BioAssay.
PREPL inhibitor – inhibits the human prolyl oligopeptidase-like enzyme | AID 2751 | 320,000 compounds, 0.68% hits | recombinant PREPL, fluorescence polarization activity-based probe | Q4J6C6 | inhibition, % at 5.96 µM
NadD block – blocks S. aureus nicotinate mononucleotide adenylyltransferase; purified NadD enzyme, colorimetric absorbance read-out; 360,000 compounds, 0.78% hits; inhibition, % at 20 µM; in the data active means inhibition above about 26%
PP5 primary – inhibitors of human protein phosphatase 5 (PP5) | 320,000 compounds, 0.18% hits | purified PP5c, OMFP substrate fluorescence | inhibition, % at 6.7 µM | AID 1987;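 active means inhibition above the campaign's mean inhibition across all tested compounds plus 3 SD, cut at about 9.5% in these data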
PP1 counter – counter-screen for PP5 inhibitors: inhibitors of human PP1-alpha. P62136. purified PP1alpha, OMFP fluorescence. inhibition, % at 6.7 µM. 320,000 compounds, 0.9% hits. AID 2235;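 active means inhibition above the mean inhibition of all tested compounds plus 3 SD, computed separately for each screening campaign, cut at about 15% in these data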
Target sequence (P62136 whole entry, looked up): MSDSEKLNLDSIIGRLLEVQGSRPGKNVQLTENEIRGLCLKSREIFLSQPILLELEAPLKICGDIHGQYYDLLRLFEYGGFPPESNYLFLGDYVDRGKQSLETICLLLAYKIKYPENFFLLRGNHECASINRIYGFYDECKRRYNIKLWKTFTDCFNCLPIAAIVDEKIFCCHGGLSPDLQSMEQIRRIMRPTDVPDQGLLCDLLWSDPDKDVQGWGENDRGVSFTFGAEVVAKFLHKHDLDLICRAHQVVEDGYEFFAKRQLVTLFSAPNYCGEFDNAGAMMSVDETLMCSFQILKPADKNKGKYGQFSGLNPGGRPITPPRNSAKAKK
Rpn11 inh – inhibitors of human proteasome Rpn11; 360,000 compounds, 0.59% hits; AID 588493; human 26S proteasome, Ub4-pepOG fluorescence polarization; 20S core pre-blocked with epoxomicin; O00487; inhibition, % at 20 µM;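 active means inhibition at 20 µM, scaled to each plate's controls, above about 33%, limit read from the data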
PREPL confirm – confirmation of human PREPL enzyme inhibitors; inhibition, % at 5.96 µM; shares compounds with PREPL inhibitor; recombinant PREPL, fluorescence polarization activity probe; AID 2803; 2,000 compounds, 67% hits
Each line names hits and unclear results; the compound was inactive in the other large screens (follow-up assays come after a bar, where shown). In the library only some 2.4% were active in any assay of this set; here they are far more common. Unless noted, no stated cut-off is given here; in the data, active means inhibition above about 43%; inactive means the rest.

Cc1cccc(OCC(=O)Nc2nonc2NC(=O)COc2cccc(C)c2)c1	none
Cc1cccc(N2C(=O)C(O)=C(C(=O)c3cccs3)C2c2ccccc2)n1 (stereo not drawn)	none
Cc1ccc2sc(N(CCCN(C)C)C(=O)c3ccc(S(=O)(=O)N(C)C4CCCCC4)cc3)nc2c1C	PREPL inhibitor 52.5 | PREPL confirm 46.7
COc1cccc(C(=O)Nc2ccc(S(=O)(=O)Nc3cc(C)nc(C)n3)cc2)c1	none
c1ccc2c(NCCc3c[nH]c4ccccc34)c3ccccc3nc2c1	PREPL inhibitor 49.9 | PREPL confirm 57.2
CN(C)c1nc(-c2ccccn2)nnc1-c1ccccc1	PREPL inhibitor 52.5 | PREPL confirm 79.1
COc1cc(C(C)=O)ccc1Oc1ncnc2c1cnn2-c1ccc(F)cc1	none
CN(C)c1ccc(N=C/C=C2\N(C)c3ccccc3C2(C)C)cc1	PREPL inhibitor 70.0 | PREPL confirm 68.3
O=[N+]([O-])c1ccc(N2CCN(c3cccc(Cl)c3)CC2)cn1	PREPL inhibitor 47.1 | PREPL confirm inactive
Cc1c(C#N)c(N=CN(C)C)c(C(=O)c2ccc(Br)cc2)n1-c1ccc(Cl)cc1	PREPL inhibitor 48 | PREPL confirm 53
Fc1cccc(F)c1/C=C/c1ccc2ccccc2n1	none
O=C(Cc1ccccc1)NC1(O)C(=O)c2ccccc2C1=O	none
O=C(C[n+]1cc(-c2ccccc2)n2c1CCCCC2)c1ccc(Br)cc1	PREPL inhibitor 54 | PREPL confirm inactive
C=C(C)CN=C1NN=C(c2cc(C)n(-c3ccc(C)cc3)c2C)CS1	none
COc1ccc(CNC(=O)Nc2ccc3c(c2)c(=O)n(C)n3Cc2cccc(C(F)(F)F)c2)cc1	none (no result: PREPL inhibitor, PP5 primary, PP1 counter)
Cc1ccc(-n2sc3cc(F)ccc3c2=O)c(C)c1	none (no result: PREPL inhibitor, PP5 primary, PP1 counter)
COc1ccc(CCNC(=O)c2cc3c(=O)n4ccccc4nc3n(CCCN3CCOCC3)c2=N)cc1	PREPL inhibitor 58 | PREPL confirm 52
COc1ccccc1-[n+]1c(C)cc(/C=C2\Sc3ccccc3N2C)cc1C	PREPL inhibitor 64.5 (not shown: Rpn11 inh) | PREPL confirm 70.6
O=C(C1=C[C@@H](c2ccc(Br)cc2)C[C@@H](OCCCCO)O1)N1CCN(Cc2ccccc2)CC1	PREPL inhibitor 62.7 | PREPL confirm 57.2
CCN1C(=O)[C@H]2[C@@H](c3ccc(-c4ccc(Cl)c(Cl)c4)cc3)N[C@@](C)(C(=O)OC)[C@H]2C1=O	PREPL inhibitor 45.5 | PREPL confirm inactive
CCOc1ccc(CCNC(=O)c2nnn(CC(=O)Nc3ccc(OC)cc3)c2N)cc1OCC	none
O=C(C1=C[C@@H](c2ccccc2)C[C@@H](OCCCCO)O1)N1CCN(Cc2ccc3c(c2)OCO3)CC1	PREPL inhibitor 57.4 | PREPL confirm inactive
O=C(CCN1C(=O)S/C(=C/c2ccccc2)C1=O)Nc1ccc(O)c(C(=O)O)c1	none
O=C(CSc1nnc(COc2ccc(Cl)cc2)o1)NC1CC2CCC1C2 (stereo not drawn)	PREPL inhibitor 46 | PREPL confirm inactive
CN1CCN(c2nc3c(c(=O)n(C)c(=O)n3C)n2CCSc2nc3ccccc3s2)CC1	PREPL inhibitor 44.6 | PREPL confirm inactive
CCc1ccc(S(=O)(=O)Nc2ccc(O)c3c(=O)cc(-c4ccccc4Cl)oc23)cc1	none
CC(=O)NC1=C(Nc2ccc(N(C)C)cc2)C(=O)c2ccccc2C1=O	PREPL inhibitor 49.1 | PREPL confirm inactive
Oc1ccc(CN2CCCCC2)c2cccnc12	none
COc1ccc(S(=O)(=O)N(C)C[C@@H]2OCc3cnnn3CCCC(=O)N([C@@H](C)CO)C[C@@H]2C)cc1	none (no result: PREPL inhibitor, PP5 primary, PP1 counter)
CCOC(=O)Cn1ccc2cc(S(=O)(=O)N3CCCC3)ccc21	none (no result: PREPL inhibitor, PP5 primary, PP1 counter)
C=CCn1c(NS(=O)(=O)c2ccccc2)c(S(=O)(=O)c2ccc(C)cc2)c2nc3ccccc3nc21	PREPL inhibitor 47.2, PP5 primary 13.4, PP1 counter 29.9 | PREPL confirm inactive
COc1ccc(-n2nc3c(N4CCC(C(=O)NCCc5ccccc5C)CC4)nnc(C)c3c2C)cc1	PREPL inhibitor 51.9 | PREPL confirm inactive
O=c1c(O)c(-c2cc(O)c(O)c(O)c2)oc2cc(O)cc(O)c12	PREPL inhibitor 90.0 | PREPL confirm 54.5
NC(=O)c1ccc(NC(=O)c2cc(S(=O)(=O)N3CCCCC3)ccc2N2CCOCC2)cc1	none
O=C(Nc1ccc2c(c1)OCCO2)C1c2ccccc2OCC(=O)N1Cc1ccccc1 (stereo not drawn)	none (no result: PREPL inhibitor, PP5 primary, PP1 counter, Rpn11 inh)
CC1Cc2ccccc2N1C(=O)CCS(=O)(=O)c1ccc2c(c1)NC(=O)CS2 (stereo not drawn)	none
O=C(Nc1ccc(Cl)cc1)Nc1ccc2c(c1)N1CCN=C1S2	PREPL inhibitor 58 | PREPL confirm inactive
